Article PMC7862700, “An all-to-all approach to the identification of sequence-specific readers for epigenetic DNA modifications on cytosine”

Columns and labels:
Assay in all cases: DAPPL (digital affinity profiling via proximity ligation, sequencing); 10 mM Tris-HCl pH 7.5, 50 mM NaCl, 1 mM DTT, 4% glycerol, room temperature, 30 min; GST-TFs on glutathione beads, 16-mer random dsDNA library, 0.1% formaldehyde crosslink after washing; high values mean tight binding
Settings in all cases: protein: recombinant; tags: N-terminal GST; dsDNA, one strand shown
FLI1 = target: T1, FLI1 (Homo sapiens, UniProt Q01543 1-452)
T1 sequence: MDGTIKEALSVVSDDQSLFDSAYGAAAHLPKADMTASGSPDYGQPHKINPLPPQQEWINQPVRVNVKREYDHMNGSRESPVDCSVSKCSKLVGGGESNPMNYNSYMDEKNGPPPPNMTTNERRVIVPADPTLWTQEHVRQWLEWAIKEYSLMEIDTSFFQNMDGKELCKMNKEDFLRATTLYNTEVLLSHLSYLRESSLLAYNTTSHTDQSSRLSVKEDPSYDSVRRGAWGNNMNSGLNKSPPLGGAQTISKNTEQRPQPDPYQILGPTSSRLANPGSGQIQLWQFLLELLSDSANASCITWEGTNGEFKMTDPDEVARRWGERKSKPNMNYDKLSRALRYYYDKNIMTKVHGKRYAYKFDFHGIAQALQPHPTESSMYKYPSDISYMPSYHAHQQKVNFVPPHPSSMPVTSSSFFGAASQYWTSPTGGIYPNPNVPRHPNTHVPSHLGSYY
Outline: (§1)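 Human transcription factors were made in yeast as GST fusions, captured on glutathione beads and barcoded with DNA. With a tag-only sample included, the pool was incubated with 200 nmole of a random double-stranded 16-mer DNA library in Tris/NaCl/DTT/glycerol buffer at room temperature for 30 min, then crosslinked with 0.1% formaldehyde after washing, ligated by proximity, amplified and sequenced. For binding signal, each hexamer's read frequency for a factor is divided by its frequency for the tag-only sample.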

ELK1 = target: T2, ELK1 (Homo sapiens, UniProt P19419 1-428)
T2 sequence: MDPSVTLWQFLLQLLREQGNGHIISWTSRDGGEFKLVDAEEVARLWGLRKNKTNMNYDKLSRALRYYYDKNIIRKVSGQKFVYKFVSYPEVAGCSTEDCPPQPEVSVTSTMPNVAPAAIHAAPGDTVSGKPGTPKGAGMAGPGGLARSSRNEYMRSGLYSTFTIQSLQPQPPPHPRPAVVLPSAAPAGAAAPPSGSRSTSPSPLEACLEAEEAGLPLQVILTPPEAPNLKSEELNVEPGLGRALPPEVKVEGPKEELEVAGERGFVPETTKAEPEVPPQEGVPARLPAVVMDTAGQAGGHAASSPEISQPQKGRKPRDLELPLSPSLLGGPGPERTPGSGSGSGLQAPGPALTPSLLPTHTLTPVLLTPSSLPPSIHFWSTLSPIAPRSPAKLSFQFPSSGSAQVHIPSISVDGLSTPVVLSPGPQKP
Outline: as §1

GABPA = target: T3, GABPA (Homo sapiens, UniProt Q06546 1-454)
T3 sequence: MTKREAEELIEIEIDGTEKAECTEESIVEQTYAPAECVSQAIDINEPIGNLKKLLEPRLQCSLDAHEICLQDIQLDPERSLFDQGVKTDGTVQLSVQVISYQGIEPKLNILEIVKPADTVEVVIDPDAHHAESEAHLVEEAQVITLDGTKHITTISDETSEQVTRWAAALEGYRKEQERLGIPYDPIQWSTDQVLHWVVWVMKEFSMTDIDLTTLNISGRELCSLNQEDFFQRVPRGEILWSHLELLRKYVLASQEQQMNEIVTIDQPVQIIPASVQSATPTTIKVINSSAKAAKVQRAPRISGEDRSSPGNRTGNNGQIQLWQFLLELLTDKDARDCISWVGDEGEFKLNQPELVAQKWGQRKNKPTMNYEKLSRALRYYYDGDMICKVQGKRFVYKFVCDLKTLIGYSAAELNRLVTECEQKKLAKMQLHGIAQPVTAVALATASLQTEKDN
Outline: as §1

ERG = target: T4, ERG (Homo sapiens, UniProt P11308 1-479)
T4 sequence: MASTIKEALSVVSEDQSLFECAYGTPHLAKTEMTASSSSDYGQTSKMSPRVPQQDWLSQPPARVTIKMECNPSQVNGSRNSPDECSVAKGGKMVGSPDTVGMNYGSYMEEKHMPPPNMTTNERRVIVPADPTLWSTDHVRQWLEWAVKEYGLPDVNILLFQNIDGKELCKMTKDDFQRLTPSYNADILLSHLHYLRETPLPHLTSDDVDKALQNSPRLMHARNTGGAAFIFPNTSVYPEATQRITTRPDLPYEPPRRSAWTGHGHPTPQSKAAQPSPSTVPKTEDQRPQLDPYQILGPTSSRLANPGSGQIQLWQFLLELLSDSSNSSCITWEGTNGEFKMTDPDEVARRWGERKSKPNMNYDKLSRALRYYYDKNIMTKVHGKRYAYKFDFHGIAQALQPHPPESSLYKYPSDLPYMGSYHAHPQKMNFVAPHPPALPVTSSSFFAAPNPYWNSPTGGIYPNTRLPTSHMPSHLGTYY
Outline: as §1

ELF1 = ELF1 (Homo sapiens, UniProt P32519 1-619)
Outline: as §1

EHF = target: T5, EHF (Homo sapiens, UniProt Q9NZC4 1-300)
T5 sequence: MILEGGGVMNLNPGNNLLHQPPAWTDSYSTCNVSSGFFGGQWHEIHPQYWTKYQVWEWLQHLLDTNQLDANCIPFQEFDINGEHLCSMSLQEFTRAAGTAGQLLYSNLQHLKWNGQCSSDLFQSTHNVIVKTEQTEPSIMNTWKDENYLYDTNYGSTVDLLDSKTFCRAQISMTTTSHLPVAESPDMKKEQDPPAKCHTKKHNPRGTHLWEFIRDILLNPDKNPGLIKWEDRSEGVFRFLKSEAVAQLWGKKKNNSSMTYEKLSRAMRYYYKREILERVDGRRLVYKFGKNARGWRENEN
Outline: as §1

SPI1 = SPI1 (Homo sapiens, UniProt P17947 1-270)
Outline: as §1

SPIB = SPIB (Homo sapiens, UniProt Q01892 1-262)
Outline: as §1

ELK3 = target: T6, ELK3 (Homo sapiens, UniProt P41970 1-407)
T6 sequence: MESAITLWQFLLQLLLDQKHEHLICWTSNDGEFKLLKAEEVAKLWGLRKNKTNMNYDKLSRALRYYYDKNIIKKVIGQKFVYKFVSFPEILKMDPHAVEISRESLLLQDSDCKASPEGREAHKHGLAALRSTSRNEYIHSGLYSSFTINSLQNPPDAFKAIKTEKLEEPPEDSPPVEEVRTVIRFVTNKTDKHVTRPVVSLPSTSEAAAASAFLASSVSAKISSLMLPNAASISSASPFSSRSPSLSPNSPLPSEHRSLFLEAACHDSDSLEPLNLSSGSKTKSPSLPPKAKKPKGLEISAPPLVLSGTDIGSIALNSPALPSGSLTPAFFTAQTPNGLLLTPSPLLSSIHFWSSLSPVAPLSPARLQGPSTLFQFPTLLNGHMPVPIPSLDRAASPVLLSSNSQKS
Outline: as §1

SPIB, sequence (Q01892 whole entry): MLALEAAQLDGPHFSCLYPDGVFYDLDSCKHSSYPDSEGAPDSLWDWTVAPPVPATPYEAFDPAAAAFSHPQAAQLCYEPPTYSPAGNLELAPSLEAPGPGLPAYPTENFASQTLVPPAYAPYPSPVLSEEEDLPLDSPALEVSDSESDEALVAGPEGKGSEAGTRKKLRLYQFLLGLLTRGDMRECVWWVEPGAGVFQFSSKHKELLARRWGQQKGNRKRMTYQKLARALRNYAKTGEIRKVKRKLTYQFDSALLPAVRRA
ELF1, sequence (P32519 whole entry): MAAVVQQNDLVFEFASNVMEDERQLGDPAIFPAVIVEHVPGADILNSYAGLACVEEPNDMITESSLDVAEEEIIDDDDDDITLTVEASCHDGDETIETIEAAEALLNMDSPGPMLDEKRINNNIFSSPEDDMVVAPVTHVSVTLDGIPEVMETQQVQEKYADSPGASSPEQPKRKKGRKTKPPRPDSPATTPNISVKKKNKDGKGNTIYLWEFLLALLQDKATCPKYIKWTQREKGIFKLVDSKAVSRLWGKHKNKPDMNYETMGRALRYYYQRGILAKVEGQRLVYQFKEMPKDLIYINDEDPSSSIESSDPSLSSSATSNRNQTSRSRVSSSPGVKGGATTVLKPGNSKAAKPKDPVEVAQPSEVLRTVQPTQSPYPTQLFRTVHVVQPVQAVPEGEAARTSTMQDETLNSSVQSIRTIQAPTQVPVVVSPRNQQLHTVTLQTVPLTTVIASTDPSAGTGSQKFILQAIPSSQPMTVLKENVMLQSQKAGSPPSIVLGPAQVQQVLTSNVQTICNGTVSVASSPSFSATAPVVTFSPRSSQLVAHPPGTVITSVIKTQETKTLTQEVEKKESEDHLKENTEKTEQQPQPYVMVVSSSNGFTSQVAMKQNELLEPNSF

**Q.** With GACTCT as the sequence, how does the binding signal (FLI1) read?
**A.** 1.3 fold enrichment (6-mer frequency, TF over GST control)

**Q.** What about the binding signal (ELK1) of the same sequence?
**A.** 1.28 fold enrichment (6-mer frequency, TF over GST control)

**Q.** What about the binding signal (GABPA) of the same sequence?
**A.** 1.37 fold enrichment (6-mer frequency, TF over GST control)

**Q.** And the binding signal (ERG)?
**A.** 1.34 fold enrichment (6-mer frequency, TF over GST control)

**Q.** What about the binding signal (ELF1) of the same sequence?
**A.** 1.37 fold enrichment (6-mer frequency, TF over GST control)

**Q.** And the binding signal (EHF)?
**A.** 1.27 fold enrichment (6-mer frequency, TF over GST control)

**Q.** What about the binding signal (SPI1) of the same sequence?
**A.** 1.2 fold enrichment (6-mer frequency, TF over GST control)

**Q.** What about the binding signal (SPIB) of the same sequence?
**A.** 1.37 fold enrichment (6-mer frequency, TF over GST control)

**Q.** What about the binding signal (ELK3) of the same sequence?
**A.** 1.2 fold enrichment (6-mer frequency, TF over GST control)
